Screening data from PubChem.
This is a sample that favours compounds with a hit; in the whole collection about 3.2% have one here.
BRCA1 expr act: increases BRCA1 expression. Potency, µM (titrated, usually from 46.1 µM), for inactives: at the highest dose activation, actives largely listed as activators. hit rate 1.1% among 380,000. MCF7-BRCA1-FFLuc reporter, luminescence, 48 h; response scale: scaled: vehicle 0%, 10 µM genistein 100%. AID 624202; note: potency is the fitted concentration of half-maximal effect; nearly all actives have a fitted effect of over 80% in size
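First, MCF7-BRCA1-FFLuc cells (2000/well) attach for 2 h; next, compounds are pin-added and incubated 48 h at 37 °C; finally, luciferase reagent is added and luminescence read after 15 min.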
Nrf2 inh: Nrf2 pathway inhibition. A549 ARE-Fluc reporter, luciferase luminescence, 18-24 h. Potency, µM (top dose mostly 46 µM), inactives show top-dose activity change, negative = inhibition, most hits filed as inhibitors. hit rate 2.1% among 360,000. AID 504444; note: potency is the fitted concentration of half-maximal effect; % is set by controls: 0 for no effect and ±100 for the full control effect; nearly all actives have a fitted effect of over 60% in size
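Concentration-response testing used A549 ARE_Fluc cells at 5000 cells/well. Following an 18-24 h compound incubation, viability was read by fluorescence (Ex 405/Em 525) and luciferase output by luminescence.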
p53 reactivation: re-activators of mutant p53. H1299 p53-A138V BP100-luciferase reporter, luminescence, 24 h. Potency, µM (highest dose often 92.2 µM), inactives show at the highest dose activity change, positive = activation, most hits filed as activators. hit rate 0.063% among 320,000; note: potency is the fitted concentration of half-maximal effect; % of control where 0% means no effect; nearly all actives have a fitted effect of over 45% in size
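p53-null H1299 cells stably carrying temperature-sensitive p53-A138V and a BP100-luciferase reporter were pinned with compounds (4-point, 1:5 series) and held 24 hrs at 37 deg C. Luminescence was read 10 min after detection reagent.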
A549 tox: counter-screen for Nrf2 inhibitors: cytotoxicity in A549 cells; A549 ARE-Fluc cells, CellTiter-Fluor viability, 18-24 h; Potency, µM (highest dose often 46 µM), inactives show top-dose activity change, negative = cytotoxicity, usual class: inhibitors; hit rate 0.16% among 390,000; AID 504648; note: potency is the fitted concentration of half-maximal effect; % is set by controls: 0 for no effect and ±100 for the full control effect
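Cytotoxicity counterscreen: CellTiter-Fluor fluorescence was measured in A549 ARE_Fluc cells after 18-24 h of compound exposure in a concentration series. The subsequent BugLite luminescent read reports ARE-luciferase activity.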
Nrf2 activator: activates Nrf2 signaling. AREc32 ARE-luciferase reporter (MCF7-derived line), luminescence, 24 h. Potency, µM (doses to about 46.1 µM), for inactives: at the highest dose activation, most hits filed as activators. hit rate 0.31% among 410,000. AID 624171; note: potency is the fitted concentration of half-maximal effect; % of control where 0% means no effect; nearly all actives have a fitted effect of over 65% in size
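Cells of the AREc32 ARE-luciferase line are plated in OPTI-MEM containing 5% FBS and left overnight at 37 deg C. Compounds are pinned in, incubation continues 24 hr, and firefly luciferase signal is then measured.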
IL2 activator: IL-2 activation. IL-2 activation reporter assay, cell-based qHTS; stimulated with anti-CD3/CD4/CD28 beads; in transgenic mouse T cells. activation, % (series mostly up to about 46 µM). hit rate 0.065% among 360,000; in the data active = activation above about 50%; inconclusive = mostly about 30% to 49%; note: 0% is about no effect
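Using fluorescent plate cytometry, EGFP and DsRed are detected in transgenic mouse T cells stimulated 18 h at 37 degrees C with antibody-coated beads after 60 min compound pretreatment.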
The depositor's hits bear a star; ? = inconclusive; . = not tested or not shown; [ ] = remark or other dose. Unless noted, calls come from the whole dose curve; as a rule, active = well fitted curve in the direction sought with a large enough effect; inconclusive = small, poorly fitted or top-dose-only effect, or another doubt; inactive = no such curve, though single readings can be large; an effect the other way counts as inactive or inconclusive.

SMILES	BRCA1 expr act	Nrf2 inh	p53 reactivation	A549 tox	Nrf2 activator	IL2 activator
Cc1cc(C=Nc2ccc(/C=C/c3ccnc4ccccc34)cc2)ccc1N(C)C	18.2%	.	.	.	.	.
COc1cc(O)c(CC=C(C)C)c(O)c1C(=O)CCc1ccc(O)cc1	-35.0%	25.9µM*	16.8%	?	-0.8%	0.0
COc1ccc2cc(-c3ccon3)ccc2c1	10µM*	?	23.4%	2.6%	3.4%	1.3
Cc1cccn2cc(-c3ccccc3)nc12	2µM*	?	?	0.5%	5.4%	-0.9
CC(C)(C)OC(=O)N1CCc2nc(N3CCN(c4ncccn4)CC3)ncc2C1	.	11.7%	.	0.0%	0.6%	.
Cc1ccc(O)c(NC(=O)CCC2CCCCC2)c1	3.98µM*	2.3%	10.4%	-2.9%	3.6%	1.2
COC(=O)c1c(NC(=O)Cc2coc3ccc(C(C)C)cc23)sc2c1CCC2	.	?	.	7.3%	-0.7%	.
Cc1ccc(S(=O)(=O)N2C3CCCCC3O[C@H]2CC(=O)c2cccs2)cc1 (stereo partly specified)	.	.	.	.	.	-0.6
CN(Cc1c(F)cccc1Cl)C(=O)CNC(=O)c1cccs1	11.2µM*	?	-0.4%	-2.0%	4.9%	-2.0
Cc1ccc(NC(=O)c2cnccn2)cc1C	7.94µM*	?	14.2%	0.0%	3.6%	-0.9
Oc1ccc(CNc2ccc(F)cc2)c2cccnc12	-87.5%	7.31µM*	25.3%	?	-0.1%	-2.6
CCCCn1cnc2c(cnn2-c2ccc(Cl)cc2)c1=O	11.2µM*	1.2%	?	-0.2%	2.5%	0.8
Cc1cc(C(C)(C)C)oc1C(=O)N(CC(=O)NC1CCCC1)c1cccc(C(F)(F)F)c1	-43.3%	20.6µM*	-7.7%	?	0.4%	-3.2
COc1ccc(OC)c(CNCc2c(C(=O)O)n(Cc3cccc(F)c3)c3cc(OC)ccc23)c1	.	-10.1%	.	-23.6%	3.7%	.
Cc1c(-c2ccccc2)[nH]n2c(=O)c3c(nc12)CCCC3	3.16µM*	?	?	-7.0%	3.4%	0.1
c1ccc(-c2cnc(-c3ccccn3)nn2)cc1	19.5%	?	.	-2.3%	?	-0.1
O=c1[nH]c(/C(Cl)=C/c2c(F)cccc2Cl)nc2cc(Cl)ccc12	-61.3%	?	-6.4%	-2.5%	17.1%	-0.8
CCOC(=O)c1nnc2cc(-c3ccccc3)nn2c1C	6.31µM*	.	15.1%	-0.1%	?	0.0
COc1cccc(CN(C)C(=O)c2cc(COc3c(F)cccc3F)on2)c1	46.3%	-14.1%	4.2%	2.3%	-0.7%	-0.7
COc1cccc(N2CCN(S(=O)(=O)c3ccc(-c4cc(C(F)(F)F)on4)s3)CC2)c1	.	?	.	8.5%	-0.7%	.
C/C(=N\NC(=O)COc1ccccc1[N+](=O)[O-])c1cccs1	18.1%	?	2.6%	1.2%	8.91µM*	-0.4
O=c1cc(-c2ccc(O)cc2)oc2ccccc12	?	-6.6%	3.5%	0.6%	?	-1.0
Cn1nc(-c2ccccc2)nc1-c1ccccc1	-7.4%	?	?	4.9%	20.1%	-3.2
CC1=CC(=O)N(c2cccc(C(F)(F)F)c2)C1c1ccc(Cl)cc1 (stereo unspecified)	-26.0%	23.1µM*	-11.5%	?	0.3%	-1.6
NS(=O)(=O)c1ccc(N/C=C/C(=O)c2ccc(Br)cc2)cc1	?	?	?	-11.1%	6.4%	1.5
SMILES	BRCA1 expr act	Nrf2 inh	p53 reactivation	A549 tox	Nrf2 activator	IL2 activator
O=C(Nc1ccccc1)Nc1nc(Nc2cc(F)cc(F)c2)nc(NC2CCCC2)n1	.	-23.1%	.	-4.6%	.	.
O=C(O)c1ccc2c(c1)C(=O)N([C@H](Cc1ccc3ccccc3c1)C(=O)O)C2=O	.	10.5%	.	1.9%	.	.
CCOc1ccccc1NC(=O)Cn1c(=O)n(Cc2ccccc2)c(=O)c2c(C)c(C)sc21	.	-11.9%	.	1.8%	-0.1%	.
N#C/C(=N\Nc1ccc(Cl)cc1)C(=O)c1ccccc1	-62.8%	14.6µM*	?	16.4µM*	11.3%	-0.8
COC1=C(C)C(=O)C2=C(C1=O)C1C3CC4=C(C(=O)C(OC)=C(C)C4=O)C(CNC(=O)C(C)=O)N3C(C#N)C(C2)N1C (stereo unspecified)	?	0.581µM*	.	9.2µM*	-2.4%	-7.9
COc1ccc(C(=O)NCC(=O)OC(C(=O)Nc2cc(C(F)(F)F)ccc2Cl)c2ccccc2)cc1OC (stereo unspecified)	.	-16.1%	.	-2.8%	.	.
O=C(/C=C/c1ccccc1)c1cc(Br)ccc(=O)c1O	-82.3%	18.4µM*	?	?	?	-0.7
COc1cccc(NC(=O)C2CCN(S(=O)(=O)c3ccc(N4CCCC4=O)cc3)CC2)c1	-21.4%	.	.	.	2.8%	-2.1
COc1ccc(OC)c(-c2cc(C3CCN(c4ncccc4[N+](=O)[O-])CC3)[nH]n2)c1	-90.9%	?	14.0%	?	-0.2%	0.0
Cc1cc(N/N=C/c2cccc(Cl)c2)nc(-n2nc(C)cc2C)n1	-74.9%	16.4µM*	-7.4%	-20.8%	0.1%	0.0
CCN(CC)C(=O)c1c(-c2ccccc2)c(-c2ccccc2)nn(C)c1=O	.	14.1%	.	0.4%	-0.1%	.
O=C(Cn1c(=O)n(Cc2nc(-c3ccccc3)no2)c(=O)c2ccccc21)Nc1cccc(C(F)(F)F)c1	.	16.4µM*	.	-16.3%	-1.2%	.
COc1ccc(CNC(=O)c2cc(COc3c(F)cccc3F)on2)cc1OC	-4.6%	25.9µM*	-4.0%	-15.3%	0.3%	-4.0
COc1ccc(-n2nc(C(=O)N3CCN(c4cccc(C)c4)C(C)C3)c3c4ccccc4n(C)c3c2=O)cc1Cl (stereo unspecified)	.	-3.6%	.	8.1%	2.3%	.
Cc1cc(C)n2nc(-c3cccnc3)nc2n1	15.6%	.	0.6%	2.2%	1.4%	-3.1
Cc1cccc(NC(=O)CSc2nnc3scc(-c4ccccc4)n23)c1	.	-24.9%	.	0.8%	6.5%	.
O=C(Nc1ccc2c(c1)OCCO2)Nc1ccc2c(c1)OCO2	0.9%	?	-8.0%	-6.5%	-1.1%	-0.8
N/C(=N\OC(=O)c1ccncc1)c1cccc([N+](=O)[O-])c1	7.94µM*	?	-8.6%	0.5%	15.2%	-2.7
O=C(c1ccc(CSc2nc3ccncc3n2Cc2ccccc2)cc1)N1CCCCCC1	.	?	.	-10.7%	0.9%	.
CCC(=O)Nc1cccc(C(=O)/C=C/c2ccc(F)cc2)c1	-92.7%	23.1µM*	-10.4%	?	-3.1%	-5.2
O=c1oc2ccccc2c(N2CCN(c3ccccc3F)CC2)c1CN1CCCC1	.	6.7%	.	-0.5%	0.1%	.
Cc1cc([N+](=O)[O-])ccc1NC(c1nnc(-c2ccccc2)o1)c1ccccc1F (stereo unspecified)	.	?	.	0.0%	1.5%	.
COc1ccccc1N(C(=O)c1snc(C(N)=O)c1N)C(C(=O)NCCC(C)C)c1ccco1 (stereo unspecified)	-17.3%	?	2.2%	-1.4%[1.84 µM]	-0.8%	-1.5
O=C(Nc1ncc(Cc2ccccc2Cl)s1)C1CCCO1 (stereo unspecified)	4.47µM*	?	14.1µM*	-11.9%	0.4%	-1.6
